We go through 15 compounds from PubChem BioAssay (NCI).

Among the test systems are T-47D breast; BT-549 breast; MDA-MB-435 melanoma; SW-620 colon; MCF7 breast; HCT-116 colon; HCC-2998 colon; KM12 colon.
Experiment in all cases: NCI-60 one-dose screen, 48 h (100 = growth as untreated, 0 = no growth, -100 = all killed)
Holding throughout (settings): 10 µM unless noted

The panel holds about 83,000 compounds, 20% with a hit somewhere; the sample as a whole holds those more often.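 Testing used 96-well plates and a 48-hour single-concentration exposure. Example: -40 means 40% of the starting cells died.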 Values without a mark were called inactive. Activity calls are given as the source filed them. The calls were made as follows: active = growth percent below 10; inactive = the rest.

For the compound `COc1ccc(/C=c2\nc3n(-c4ccccc4)c4nc5c6c(sc5c(=N)n4n-3c2=O)CCCC6)cc1`, the growth in the assay with T-47D breast was 71.9%; in the assay on BT-549 breast, 94.2%; in the assay on MDA-MB-435 melanoma it was 89.5%; in the assay on SW-620 colon, 104%; in the assay on MCF7 breast, 71.9%; with HCT-116 colon, 77%. The figures for the growth with HCC-2998 colon and in the assay with KM12 colon were 105% and 92.5%, respectively.
For the compound `Cc1ccc(CCC(=O)Nc2ncc(Cc3cc(Cl)ccc3Cl)s2)o1`, the growth in the assay with T-47D breast is 54.3%; in the assay on BT-549 breast, 3.48% (active); in the assay on MDA-MB-435 melanoma, -36.8% (active); in the assay on SW-620 colon it was 20.8%; in the assay on MCF7 breast, 13%; in the assay with HCT-116 colon, 9.11% (active). For the same compound, the growth with HCC-2998 colon is 8.63% (active); with KM12 colon it was 14.9%.
On to `CC(=O)N1N=C(c2ccc(Nc3nc(Nc4ccc(F)cc4)nc(Nc4ccc(F)cc4)n3)cc2)CC1c1cccc([N+](=O)[O-])c1` (stereo not given), for which the growth was 80.3% in the assay on T-47D breast; 102% with BT-549 breast; 111% with MDA-MB-435 melanoma; 96.9% in the assay on SW-620 colon; 88.3% in the assay on MCF7 breast; 92.9% in the assay with HCT-116 colon. Further, the growth is 54% in the assay with HCC-2998 colon and 104% in the assay on KM12 colon.
Consider `COC(=O)[C@]12CC[C@@H](C)[C@H](C)[C@@H]1C1=CC[C@@H]3[C@@]4(C)C(C=O)=C[C@@](C)(COC(=O)/C=C/c5ccccc5)[C@@H]4[C@H](O)C[C@@]3(C)[C@]1(C)CC2`, for which the growth in the assay on T-47D breast is -6.88% (active); in the assay on BT-549 breast, -7.43% (active); in the assay with MDA-MB-435 melanoma, -6.08% (active); with SW-620 colon it was 5.68% (active); in the assay with MCF7 breast it was 10.6%; in the assay with HCT-116 colon it was -72.5% (active). The growth in the assay on HCC-2998 colon is -29.9% (active); in the assay on KM12 colon, 6.25% (active).
`O=C(Nc1ccc(Nc2ccncc2)cc1)c1ccc(C(=O)Nc2ccc(Nc3ccncc3)cc2)cc1`: the growth in the assay with T-47D breast is 33.8%; in the assay on BT-549 breast, 123%; with MDA-MB-435 melanoma, 48.8%; in the assay on SW-620 colon it was 42.2%; in the assay on MCF7 breast, 26.8%; in the assay with HCT-116 colon, 32.7%. Moreover, the growth with HCC-2998 colon is 87%; with KM12 colon, 47.4%.
For `CC(C)=C[C@@H]1c2c(c3ccccc3n(C)c2=O)O[C@H]2c3c(c4ccccc4n(C)c3=O)OC(C)(C)[C@@H]12`, the growth in the assay with T-47D breast is 57.7%; in the assay on BT-549 breast, 54.7%; in the assay with MDA-MB-435 melanoma it was 83.9%; in the assay on SW-620 colon it was 89.9%; with MCF7 breast, 69.8%; with HCT-116 colon, 81.6%. The growth in the assay on HCC-2998 colon was 82.7%; with KM12 colon, 89.1%.
Take `COc1ccc2oc3c(C)c4c(c(C)c3c2c1)C(=O)N(Cc1ccccc1)C4=O`: the growth with T-47D breast was 95%; in the assay on BT-549 breast it was 96.1%; in the assay with MDA-MB-435 melanoma, 99.2%; in the assay on SW-620 colon, 78.3%; in the assay on MCF7 breast, 95.5%; with HCT-116 colon, 65.5%. In addition, the growth in the assay with HCC-2998 colon was 102%; in the assay on KM12 colon, 97.4%.
On to `N#CC1=C(NC=O)Oc2c(ccc3ccccc23)C1c1ccccc1` (stereo not given), for which the growth in the assay with T-47D breast is 25.2%; with BT-549 breast, 25.9%; in the assay on MDA-MB-435 melanoma, -33% (active); in the assay on SW-620 colon, 21.3%; with MCF7 breast, 17.5%; in the assay with HCT-116 colon, 21.1%. In addition, the growth with HCC-2998 colon was 63%; in the assay on KM12 colon, 30.7%.
Turning to `CN(Cc1cnc2nc(N)nc(N)c2n1)c1ccc(C(=O)N[C@@H](CCc2nn[nH]n2)c2nn[nH]n2)cc1`, the growth in the assay with T-47D breast is 75.9%; in the assay with BT-549 breast it was 53.2%; with MDA-MB-435 melanoma, 38.5%; in the assay on SW-620 colon, 20.1%; in the assay with MCF7 breast, 17%; in the assay with HCT-116 colon it was 18.3%. Further, the values for the growth in the assay on HCC-2998 colon and in the assay with KM12 colon were 52.6% and 33%, respectively.
With `N=C1C(c2nc(-c3ccc(Br)cc3)cs2)=C(O)CN1Cc1cccnc1`, the growth is 46.3% in the assay on T-47D breast; 39.9% with BT-549 breast; 53.4% in the assay with MDA-MB-435 melanoma; 81.5% in the assay on SW-620 colon; 77.9% in the assay on MCF7 breast; 21.4% with HCT-116 colon. Also, the growth in the assay with HCC-2998 colon was 85.9%; in the assay on KM12 colon it was 61.7%.
For the compound `N/C(=N\c1nc2ccccc2s1)NC(=O)Nc1cccc(Cl)c1`, the growth in the assay with T-47D breast is 42.6%; in the assay on BT-549 breast, 42.8%; in the assay with MDA-MB-435 melanoma, 1.08% (active); in the assay with SW-620 colon, 31.9%; with MCF7 breast, 21.2%; with HCT-116 colon it was 16%. Also, the growth was 73% in the assay on HCC-2998 colon and 22.9% in the assay on KM12 colon.
For `COc1cccc(-c2nc3sccn3c2/C=C/C(=O)c2ccc(C(F)(F)F)cc2)c1`, the growth in the assay with T-47D breast was 64.1%; in the assay with BT-549 breast it was 87.3%; with MDA-MB-435 melanoma, 73.3%; in the assay with SW-620 colon, 66.3%; in the assay on MCF7 breast it was 65%; in the assay with HCT-116 colon, 48.4%. Moreover, the growth is 102% in the assay with HCC-2998 colon and 73.1% in the assay on KM12 colon.
On to `O=C(N/N=C/C=C/c1ccc([N+](=O)[O-])o1)c1cc2ccccc2cc1O`, for which the growth is -65.5% (active) with T-47D breast; -9.91% (active) in the assay on BT-549 breast; -24.2% (active) with MDA-MB-435 melanoma; -75.6% (active) in the assay with SW-620 colon; -61.3% (active) in the assay with MCF7 breast; -92.8% (active) in the assay on HCT-116 colon. Besides, the growth in the assay with HCC-2998 colon was -100% (active); in the assay on KM12 colon, -67.3% (active).
For the compound `COc1cc2c(cc1-c1c(C)noc1C)ncc1nc(C3CCCCC3)n(C3CCC(OC(F)F)CC3)c12` (stereo not given), the growth in the assay with T-47D breast is -0.67% (active); in the assay on BT-549 breast, 51.5%; with MDA-MB-435 melanoma, 41.6%; in the assay with SW-620 colon, 58.3%; with MCF7 breast it was 15.1%; with HCT-116 colon it was 24.8%. Moreover, the growth was 42.7% in the assay on HCC-2998 colon and 39.2% in the assay with KM12 colon.
Take `Nc1nc(N)c2c(n1)NC(c1ccccc1)C1CCc3ccccc3C1=N2` (stereo not given): the growth in the assay with T-47D breast was 30.7%; with BT-549 breast it was 39%; in the assay with MDA-MB-435 melanoma, 28.4%; in the assay with SW-620 colon, 58.9%; in the assay with MCF7 breast, 18.7%; in the assay with HCT-116 colon, 26.1%. In addition, the growth was 65.4% with HCC-2998 colon and 39.1% in the assay on KM12 colon.
